A number with no mark means an inactive call. Activity calls are given as the source filed them. Calls follow the shape of the full dose curve.
molecular target: Acetylcholinesterase (Homo sapiens) (UniProt P22303); experiment: Acetylcholinesterase (AChE) small molecule antagonists: enzyme-based qHTS assay with human liver microsomes (AID 1347399); conditions: Potency: qHTS inhibition; series mostly up to 115 µM; activity change, negative = inhibition: at the top concentration; also: nearly all actives have a fitted effect of over 60% in size
From the text: National Center for Advancing Translational Sciences [NCATS]
Division of Preclinical Innovation [DPI]
U.S. Environmental Protection Agency [EPA]
National Institutes of Environmental Health Sciences [NIEHS]
National Toxicology Program [NTP]
U.S. Food and Drug Administration [FDA]
Acetylcholinesterase (AChE) is the primary cholinesterase in the body that hydrolyzes a key neurotransmitter, acetylcholine. Inhibition of AChE activity can lead to neurotoxicity. The known inhibitors include organophosphorous pesticides (OP), chemical warfare agents, drugs, and various phytochemicals. Some compounds like OP compounds may need metabolic activation to be active AChE inhibitors. The cytochrome P450 (CYP) superfamily in the human microsomes is responsible for the metabolism of various endogenous and exogenous compounds.
An enzyme-based assay with the recombinant human AChE, human liver microsomes and Amplite Colormetric acetylcholinesterase assay kit (AAT Bioquest, Sunnyvale, CA) was used to evaluate compounds in the Tox21 10K library that need metabolic activation for AChE inhibition. The assay uses 5, 5-dithiobis-(2-nitrobenzoic acid) (DTNB) to quantify the thiocholine produced from the hydrolysis of acetylthiocholine by AChE.
Tox21 Assay Protocol Summary:
For the enzyme-based AChE assay with microsomes addition, a mixture of human AChE (50 mU/mL) and human liver microsomes (0.25 mg/mL, final concentration) in 3 uL/well was dispensed into black, clear-bottom 1536-well plates using a Multidrop Combi dispenser (Thermo Scientific, MA). Then, 23 nL of compound or DMSO (vehicle control) was transferred into the assay plates by a Pintool Station (Wako Automation, CA). Following compound addition, 1 uL of NADPH (0.25 mg/mL, final concentration) was transferred to the assay plate by a Flying Reagent Dispenser (Beckman Coulter, CA). The plates were incubated for 30 min at 37 C and 5% CO2, followed by the addition of 4 uL of colorimetric detection cocktail solution (DTNB, acetylthiocholine) into each well using a Flying Reagent Dispenser (Beckman Coulter, CA) and then 10 min incubation at room temperature.
% is scaled to controls: 0 for no effect and ±100 for the full control effect; potency is read from the fitted curve at half-maximal effect.

Chain of Acetylcholinesterase (Homo sapiens) (P22303 whole entry, looked up): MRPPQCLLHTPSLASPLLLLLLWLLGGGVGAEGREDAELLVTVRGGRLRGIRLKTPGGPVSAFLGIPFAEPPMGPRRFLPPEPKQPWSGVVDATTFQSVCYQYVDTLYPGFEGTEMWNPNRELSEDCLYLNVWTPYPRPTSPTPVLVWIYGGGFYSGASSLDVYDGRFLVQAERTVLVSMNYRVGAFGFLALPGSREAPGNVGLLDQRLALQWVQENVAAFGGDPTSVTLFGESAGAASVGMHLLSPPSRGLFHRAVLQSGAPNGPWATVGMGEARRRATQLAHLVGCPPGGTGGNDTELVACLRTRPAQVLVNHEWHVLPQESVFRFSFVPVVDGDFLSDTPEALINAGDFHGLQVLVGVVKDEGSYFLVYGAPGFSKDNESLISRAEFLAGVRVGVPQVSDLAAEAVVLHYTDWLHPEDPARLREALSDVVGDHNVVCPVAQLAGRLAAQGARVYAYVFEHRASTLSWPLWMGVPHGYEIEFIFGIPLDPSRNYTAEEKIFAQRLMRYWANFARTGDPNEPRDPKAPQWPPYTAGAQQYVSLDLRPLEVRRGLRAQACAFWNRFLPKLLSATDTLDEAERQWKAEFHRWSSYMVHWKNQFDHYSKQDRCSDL

Structure (SMILES)	activity change, negative = inhibition	Potency
Cc1cccc(Cc2cnc[nH]2)c1C	-0.335% [at 53 µM]	–
O=[N+]([O-])C(Br)Br	1.56%	–
CC#C[C@]1(O)CC[C@H]2[C@@H]3C[C@H](C)C4=CC(=O)CC[C@]4(C)[C@H]3CC[C@@]21C	-0.339% [at 53 µM]	–
Fc1ccc(C(OCCN2CCN(CCCc3ccccc3)CC2)c2ccc(F)cc2)cc1	-0.147% [at 53 µM]	–
CN1[C@@H]2CC[C@H]1CC(O)C2 (stereo not given in full)	-0.162%	–
CC[C@H](C)[C@H]1O[C@]2(C=C[C@@H]1C)C[C@@H]1C[C@@H](C/C=C(\C)[C@@H](O[C@H]3C[C@H](OC)[C@@H](O[C@H]4C[C@H](OC)[C@@H](NC)[C@H](C)O4)[C@H](C)O3)[C@@H](C)/C=C/C=C3\CO[C@@H]4[C@H](O)C(C)=C[C@@H](C(=O)O1)[C@]34O)O2	4.1%	–
Oc1cc(Cl)c(Cl)c(Cl)c1Cl	-0.171%	–
CCOC(=O)CCN(SN(C)C(=O)Oc1cccc2c1OC(C)(C)C2)C(C)C	–	796 nM (active)
CCC1COC(Cn2cncn2)(c2ccc(Cl)cc2Cl)O1 (stereo not given)	0%	–
CC1(C)C(C=C(Cl)Cl)C1C(=O)OC(C#N)c1ccc(F)c(Oc2ccccc2)c1 (stereo not given)	3.19%	–
CCCCCON=O	-1.13%	–
CSSC	-0.849%	–
C[N+]1(C)[C@@H]2CC[C@H]1CC(OC(=O)C(CO)c1ccccc1)C2 (stereo not given in full)	-2.06% [at 53 µM]	–
COc1cnc(OC)n2nc(NS(=O)(=O)c3c(OCC(F)F)cccc3C(F)(F)F)nc12	-1.24%	–
Oc1ccc(Cl)c(Cl)c1	-1.03%	–
N#Cc1sc2c(=O)c3ccccc3c(=O)c=2sc1C#N	-2.44%	–
Cc1ccc(C)c2ccccc12	1.89%	–
N#Cc1c2ccccc2cc2ccccc12	4.29%	–
FC(F)C(F)(F)OCC(Cn1cncn1)c1ccc(Cl)cc1Cl (stereo not given)	4.34%	–
CCC1(CC)C(=O)N=C(O)NC1=O	1.62%	–

Structure (SMILES)	activity change, negative = inhibition	Potency
C[C@@H]1CC2=CC(=O)CC[C@@H]2[C@H]2CC[C@@]3(C)[C@@H](CC[C@]3(C)O)[C@@H]21	3.19% [at 53 µM]	–
OCC(Br)CBr (stereo not given)	0.0214%	–
COP(=S)(NC(C)C)Oc1ccc(C)cc1[N+](=O)[O-] (stereo not given)	0.19%	–
CC(C)N(C(=O)CCl)c1ccccc1	–	inactive
Cc1cc(C2CC2)nc(Nc2ccccc2)n1	-4.37%	–
CN1C2CCC(C)(C)C1CC(OC(=O)C(O)(c1cccs1)c1cccs1)C2 (stereo not given)	1.34% [at 53 µM]	–
Nc1ccccc1-c1ccccc1	-0.327%	–
O=S(=O)(NS(=O)(=O)C(F)(F)F)C(F)(F)F	-2.23%	–
Cc1ccc2cc3c(ccc4ccccc43)c3c2c1CC3	-0.974% [at 53 µM]	–
CN(C)C(=S)SSC(=S)N(C)C	–	inactive
CC(C)=CC1C(C(=O)OC(C#N)c2cccc(Oc3ccccc3)c2)C1(C)C (stereo not given)	-3.81%	–
CCN(CC)C(=S)S	–	inactive
c1ccc2nc(N3CCNCC3)ccc2c1	1.16% [at 53 µM]	–
COc1ccc2c3c1O[C@H]1[C@H](O)CC[C@H]4[C@@H](C2)N(C)CC[C@@]341	-3.35%	–
CC(C)Br	0%	–
S=C=Nc1ccccc1	0%	–
CCC(C)c1cccc(C(C)CC)c1O (stereo not given)	0.611%	–
Nc1ccc(Cl)cc1C(=O)c1ccccc1F	4.87% [at 53 µM]	–
Nc1c(Cl)c(Cl)c(Cl)c(Cl)c1Cl	1.68%	–
CC(Cc1ccc2c(c1)OCO2)NO (stereo not given)	0.234%	–

— PubChem BioAssay (Tox21)
